According to the supplement of paper PMC10849652:
The full data set covers some 7,900 targets. This sample favours those with a hit. About 0.6% of all pairs of compound and target were hits. Unmarked numbers belong to inactive results.

compound: C[C@@H](Oc1cc(-c2cnn(C3CCNCC3)c2)cnc1N)c1c(Cl)ccc(F)c1Cl [crizotinib]; assay: log2 fold change, soluble protein after heating vs DMSO (PISA); higher = thermal stabilisation; K562 cells, 10 uM, 30 min; active = over 0.2 and 3.5 SD of the protein, either way, in both replicates (recomputed)
In short: (§1)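 K562 cells at 2×10^6 cells/mL were treated for 30 min with 10 μM compound, and aliquots were heated for 3 min over 48°C-58°C before pooling. Extraction used PBS with 0.5% NP-40 at 4°C, and soluble protein was the supernatant after 21,000xg for 90 min, measured by TMTpro 16plex LC-MS/MS with channel sums equalised. Thermal stability values, relative to control samples and from duplicates, are log2 fold changes.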

Chain of UniProt Q96F25 (Q96F25 whole entry, looked up): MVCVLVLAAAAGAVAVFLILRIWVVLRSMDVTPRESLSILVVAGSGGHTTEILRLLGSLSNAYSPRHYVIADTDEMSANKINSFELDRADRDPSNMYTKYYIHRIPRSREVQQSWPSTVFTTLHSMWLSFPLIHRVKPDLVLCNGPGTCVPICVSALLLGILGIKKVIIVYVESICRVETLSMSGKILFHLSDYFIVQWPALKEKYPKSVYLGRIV
Chain of UniProt Q8NFV4 (Q8NFV4 whole entry, looked up): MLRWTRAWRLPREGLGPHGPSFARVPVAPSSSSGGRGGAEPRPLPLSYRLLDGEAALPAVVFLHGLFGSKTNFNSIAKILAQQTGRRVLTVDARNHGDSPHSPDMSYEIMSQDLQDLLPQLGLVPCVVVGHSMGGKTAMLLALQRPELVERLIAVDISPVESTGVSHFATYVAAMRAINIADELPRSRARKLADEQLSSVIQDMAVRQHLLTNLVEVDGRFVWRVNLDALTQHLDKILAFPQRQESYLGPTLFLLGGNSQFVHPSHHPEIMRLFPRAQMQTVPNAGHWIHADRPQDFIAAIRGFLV
Chain of UniProt P35611 (P35611 whole entry, looked up): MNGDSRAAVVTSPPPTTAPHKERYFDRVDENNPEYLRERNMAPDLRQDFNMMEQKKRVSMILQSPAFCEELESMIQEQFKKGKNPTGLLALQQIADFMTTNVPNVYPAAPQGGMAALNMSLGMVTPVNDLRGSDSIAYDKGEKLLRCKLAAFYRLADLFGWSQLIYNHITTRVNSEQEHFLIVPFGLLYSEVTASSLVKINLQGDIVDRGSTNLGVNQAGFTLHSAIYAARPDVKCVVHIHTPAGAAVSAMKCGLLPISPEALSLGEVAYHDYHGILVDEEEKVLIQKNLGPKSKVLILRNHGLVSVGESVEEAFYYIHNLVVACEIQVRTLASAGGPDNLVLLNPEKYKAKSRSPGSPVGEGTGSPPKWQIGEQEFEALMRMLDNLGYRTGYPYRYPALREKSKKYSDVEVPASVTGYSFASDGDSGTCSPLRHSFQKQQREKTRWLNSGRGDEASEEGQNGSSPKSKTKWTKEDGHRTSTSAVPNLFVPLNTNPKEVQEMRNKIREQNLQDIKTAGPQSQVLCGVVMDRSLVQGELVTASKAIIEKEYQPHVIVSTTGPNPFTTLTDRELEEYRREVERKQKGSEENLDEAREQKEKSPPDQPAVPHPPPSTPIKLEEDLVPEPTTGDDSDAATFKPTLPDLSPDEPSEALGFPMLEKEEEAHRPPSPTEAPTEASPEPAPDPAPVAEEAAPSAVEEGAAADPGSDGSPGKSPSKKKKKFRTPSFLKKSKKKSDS
Chain of UniProt Q15059 (Q15059 whole entry, looked up): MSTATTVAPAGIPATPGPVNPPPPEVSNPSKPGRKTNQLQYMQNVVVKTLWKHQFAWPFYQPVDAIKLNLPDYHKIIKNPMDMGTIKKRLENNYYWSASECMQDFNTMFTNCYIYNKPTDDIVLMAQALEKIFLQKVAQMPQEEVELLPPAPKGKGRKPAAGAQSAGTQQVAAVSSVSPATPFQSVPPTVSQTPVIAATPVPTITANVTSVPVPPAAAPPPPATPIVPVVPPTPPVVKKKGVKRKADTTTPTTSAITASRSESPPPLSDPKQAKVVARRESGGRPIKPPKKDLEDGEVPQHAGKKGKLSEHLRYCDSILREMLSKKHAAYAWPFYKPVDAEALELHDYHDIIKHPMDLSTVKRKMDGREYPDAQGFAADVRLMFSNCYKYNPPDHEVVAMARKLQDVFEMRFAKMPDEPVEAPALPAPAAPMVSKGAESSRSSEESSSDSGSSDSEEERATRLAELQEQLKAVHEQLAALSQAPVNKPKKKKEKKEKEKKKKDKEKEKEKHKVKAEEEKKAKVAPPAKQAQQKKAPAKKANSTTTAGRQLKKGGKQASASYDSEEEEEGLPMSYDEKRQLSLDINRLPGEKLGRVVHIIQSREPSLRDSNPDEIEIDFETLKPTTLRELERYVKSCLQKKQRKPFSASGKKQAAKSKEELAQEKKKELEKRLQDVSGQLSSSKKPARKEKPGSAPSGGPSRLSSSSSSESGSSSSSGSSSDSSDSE
Chain of UniProt Q96KE9 (Q96KE9 whole entry, looked up): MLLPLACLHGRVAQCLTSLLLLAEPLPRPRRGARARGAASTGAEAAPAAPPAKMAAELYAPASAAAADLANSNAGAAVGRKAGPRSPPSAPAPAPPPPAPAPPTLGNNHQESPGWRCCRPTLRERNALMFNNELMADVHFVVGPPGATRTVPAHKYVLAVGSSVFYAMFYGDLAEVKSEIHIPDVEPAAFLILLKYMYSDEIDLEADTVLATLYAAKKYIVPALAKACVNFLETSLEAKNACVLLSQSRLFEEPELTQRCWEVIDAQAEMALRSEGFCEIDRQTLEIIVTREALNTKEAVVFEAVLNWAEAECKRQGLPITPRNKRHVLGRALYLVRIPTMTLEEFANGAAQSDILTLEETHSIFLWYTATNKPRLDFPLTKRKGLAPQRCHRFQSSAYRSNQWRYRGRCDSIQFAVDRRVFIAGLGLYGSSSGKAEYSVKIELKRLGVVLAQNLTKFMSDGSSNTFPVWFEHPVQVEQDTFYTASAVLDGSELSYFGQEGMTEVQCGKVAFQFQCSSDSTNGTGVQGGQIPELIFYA
Chain of UniProt P54252 (P54252 whole entry, looked up): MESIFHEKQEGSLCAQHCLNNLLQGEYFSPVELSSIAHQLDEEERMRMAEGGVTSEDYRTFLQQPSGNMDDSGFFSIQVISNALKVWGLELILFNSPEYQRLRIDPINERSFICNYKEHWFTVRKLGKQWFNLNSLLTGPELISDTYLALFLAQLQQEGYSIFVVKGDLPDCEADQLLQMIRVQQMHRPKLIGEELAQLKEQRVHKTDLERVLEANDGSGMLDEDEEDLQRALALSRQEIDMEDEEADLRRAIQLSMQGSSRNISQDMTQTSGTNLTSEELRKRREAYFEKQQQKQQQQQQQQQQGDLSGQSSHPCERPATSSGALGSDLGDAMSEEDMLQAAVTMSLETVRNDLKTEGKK
Chain of UniProt P49189 (P49189 whole entry, looked up): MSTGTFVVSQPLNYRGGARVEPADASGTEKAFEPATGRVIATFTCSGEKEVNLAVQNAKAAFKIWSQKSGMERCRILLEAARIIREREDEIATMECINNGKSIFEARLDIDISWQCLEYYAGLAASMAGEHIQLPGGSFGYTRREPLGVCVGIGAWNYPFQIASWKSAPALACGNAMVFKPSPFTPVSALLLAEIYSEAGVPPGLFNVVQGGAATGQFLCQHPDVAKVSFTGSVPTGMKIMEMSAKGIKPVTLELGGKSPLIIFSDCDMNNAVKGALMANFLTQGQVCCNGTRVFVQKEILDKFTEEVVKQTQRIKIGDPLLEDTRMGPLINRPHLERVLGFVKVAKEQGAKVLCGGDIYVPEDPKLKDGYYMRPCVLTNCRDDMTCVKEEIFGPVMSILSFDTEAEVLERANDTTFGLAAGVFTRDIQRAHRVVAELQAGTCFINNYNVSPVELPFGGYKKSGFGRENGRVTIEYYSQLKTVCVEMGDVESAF
Chain of UniProt P55008 (P55008 whole entry, looked up): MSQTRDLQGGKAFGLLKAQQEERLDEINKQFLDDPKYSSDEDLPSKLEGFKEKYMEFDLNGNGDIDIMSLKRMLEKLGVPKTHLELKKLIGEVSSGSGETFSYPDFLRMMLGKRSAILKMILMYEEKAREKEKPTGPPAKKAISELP
Chain of UniProt P42331 (P42331 whole entry, looked up): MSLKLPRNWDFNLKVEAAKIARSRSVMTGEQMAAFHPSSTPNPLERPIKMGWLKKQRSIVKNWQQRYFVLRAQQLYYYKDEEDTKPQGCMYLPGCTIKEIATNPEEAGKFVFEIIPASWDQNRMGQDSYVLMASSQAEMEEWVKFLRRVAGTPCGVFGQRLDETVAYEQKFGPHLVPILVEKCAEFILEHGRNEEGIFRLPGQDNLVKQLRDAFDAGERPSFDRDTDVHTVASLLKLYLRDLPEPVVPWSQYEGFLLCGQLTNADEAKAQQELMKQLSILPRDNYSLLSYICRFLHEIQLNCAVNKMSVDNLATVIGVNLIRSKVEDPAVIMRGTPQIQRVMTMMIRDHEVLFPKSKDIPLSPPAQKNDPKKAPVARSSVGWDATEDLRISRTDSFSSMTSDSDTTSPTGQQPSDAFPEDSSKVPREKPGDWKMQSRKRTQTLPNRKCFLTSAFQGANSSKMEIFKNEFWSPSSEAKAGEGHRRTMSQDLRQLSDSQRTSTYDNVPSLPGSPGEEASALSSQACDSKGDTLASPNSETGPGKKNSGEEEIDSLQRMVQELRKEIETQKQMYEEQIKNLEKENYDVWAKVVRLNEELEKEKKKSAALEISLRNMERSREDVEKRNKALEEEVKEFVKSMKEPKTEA
Chain of UniProt O14965 (O14965 whole entry, looked up): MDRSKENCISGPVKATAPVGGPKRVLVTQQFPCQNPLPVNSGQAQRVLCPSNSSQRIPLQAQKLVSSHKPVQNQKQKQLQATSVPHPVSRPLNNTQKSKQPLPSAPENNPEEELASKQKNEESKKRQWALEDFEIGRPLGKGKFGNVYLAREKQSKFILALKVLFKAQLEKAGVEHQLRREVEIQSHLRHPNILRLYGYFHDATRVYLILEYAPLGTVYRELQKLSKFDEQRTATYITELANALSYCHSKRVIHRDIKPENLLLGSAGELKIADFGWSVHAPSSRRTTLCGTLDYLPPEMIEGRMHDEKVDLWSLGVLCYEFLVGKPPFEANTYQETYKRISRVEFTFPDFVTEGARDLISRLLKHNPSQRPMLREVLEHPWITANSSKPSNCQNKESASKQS
Chain of UniProt P18846 (P18846 whole entry, looked up): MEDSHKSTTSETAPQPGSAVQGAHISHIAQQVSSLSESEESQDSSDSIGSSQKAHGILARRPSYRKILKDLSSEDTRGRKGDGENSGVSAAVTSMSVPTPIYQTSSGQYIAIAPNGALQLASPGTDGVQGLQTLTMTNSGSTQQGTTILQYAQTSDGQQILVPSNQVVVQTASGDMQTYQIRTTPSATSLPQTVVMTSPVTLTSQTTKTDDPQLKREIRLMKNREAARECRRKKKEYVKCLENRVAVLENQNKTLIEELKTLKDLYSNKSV

Q: How did the log2 fold change turn out when AARSD1 (UniProt Q9BTE6) was run?
A: -0.036

Q: BRAF, A0A2R8Y8E0 was tested. Which log2 fold change did it give?
A: 0.262

Q: How did the log2 fold change turn out when BDH2 (UniProt Q9BUT1) was run?
A: 0.243

Q: Which log2 fold change does the source give for AUH (UniProt Q13825) here?
A: -0.301

Q: For ATXN7L3 isoform 2 (UniProt Q14CW9), which log2 fold change is on record?
A: -0.043

Q: With ACTR3B (UniProt Q9P1U1) as the target, how does the log2 fold change read?
A: -0.005

Q: How did the log2 fold change turn out when ALG14 (UniProt Q96F25) was run?
A: -0.034

Q: For ANGEL1 (UniProt Q9UNK9), which log2 fold change is on record?
A: -0.058

Q: How did the log2 fold change turn out when ATXN3 isoform 1 (UniProt P54252) was run?
A: -0.028

Q: ABHD11 (UniProt Q8NFV4) was tested. Which log2 fold change did it give?
A: 0.149

Q: BRD3 (UniProt Q15059) was tested. Which log2 fold change did it give?
A: 0.109

Q: For ATR (UniProt Q13535), which log2 fold change is on record?
A: -0.021

Q: ADD1 isoform 4 (UniProt P35611) was tested. Which log2 fold change did it give?
A: 0.152

compound: C[C@@H]1COCCN1C2=NC(=NC(=C2)C3(CC3)S(=O)(=O)C)C4=C5C=CNC5=CC=C4; assay: as above
In short: as §1

Q: For ACVR1 (UniProt Q04771), which log2 fold change is on record?
A: 0.04

Q: How did the log2 fold change turn out when ARHGAP25 isoform 4 (UniProt P42331) was run?
A: -0.066

Q: ALDH9A1 (UniProt P49189) was tested. Which log2 fold change did it give?
A: 0.061

Q: Which log2 fold change does the source give for ALDH2 isoform 2 (UniProt P05091) here?
A: 0.244

Q: With BRD4 (UniProt O60885) as the target, how does the log2 fold change read?
A: 0.288

Q: Which log2 fold change does the source give for ATF1 (UniProt P18846) here?
A: 0.017

Q: AIF1 (UniProt P55008) was tested. Which log2 fold change did it give?
A: 0.11

Q: How did the log2 fold change turn out when ALG14 (UniProt Q96F25) was run?
A: -0.117

Q: For BSCL2 isoform 4 (UniProt Q96G97), which log2 fold change is on record?
A: 0.05

Q: How did the log2 fold change turn out when ARRDC1 (UniProt Q8N5I2) was run?
A: -0.097

Q: ABHD11 (UniProt Q8NFV4) was tested. Which log2 fold change did it give?
A: 0.309 (active)

Q: Which log2 fold change does the source give for AURKA (UniProt O14965) here?
A: -0.251

Q: For ACSL6 isoform 1 (UniProt Q9UKU0), which log2 fold change is on record?
A: 0.164

Q: Which log2 fold change does the source give for ASS1 (UniProt P00966) here?
A: 0.017

Q: With BTBD6 (UniProt Q96KE9) as the target, how does the log2 fold change read?
A: 0.033

Q: ACTBL2 (UniProt Q562R1) was tested. Which log2 fold change did it give?
A: -0.005

Q: For BRMS1 (UniProt Q9HCU9), which log2 fold change is on record?
A: -0.034

Q: ADD1 isoform 4 (UniProt P35611) was tested. Which log2 fold change did it give?
A: -0.213
